# In PubChem BioAssay (EPA / NIEHS):
# Inconclusive results are not listed. Active and inactive are the calls of the source. The calls were made as follows: active = hit-call score of the fitted dose curve at least 0.9, where 1 is the maximum; inconclusive = response in the unintended direction; inactive = score below 0.9.
# Molecular target: human Mitogen-Activated Protein Kinase 1 (MAPK 1), MAPK1 (gene 5594) (UniProt P28482)
# Experiment: NVS_ENZ_hMAPK1: NovaScreen (NVS) Enzymatic Assay for human Mitogen-Activated Protein Kinase 1 (MAPK 1) (AID 2283175)
# Procedure, shortened: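 Cell-free recombinant human MAPK1 enzymatic assay, fluorescence/electrophoretic mobility shift read at 1 h; loss of signal vs DMSO. Primary screen in duplicate at 25 uM; actives (e.g. ≥30% inhibition) run as concentration-response up to 50 uM.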
# Sequence of human Mitogen-Activated Protein Kinase 1 (MAPK 1), MAPK1 (gene 5594) (P28482 whole entry, looked up): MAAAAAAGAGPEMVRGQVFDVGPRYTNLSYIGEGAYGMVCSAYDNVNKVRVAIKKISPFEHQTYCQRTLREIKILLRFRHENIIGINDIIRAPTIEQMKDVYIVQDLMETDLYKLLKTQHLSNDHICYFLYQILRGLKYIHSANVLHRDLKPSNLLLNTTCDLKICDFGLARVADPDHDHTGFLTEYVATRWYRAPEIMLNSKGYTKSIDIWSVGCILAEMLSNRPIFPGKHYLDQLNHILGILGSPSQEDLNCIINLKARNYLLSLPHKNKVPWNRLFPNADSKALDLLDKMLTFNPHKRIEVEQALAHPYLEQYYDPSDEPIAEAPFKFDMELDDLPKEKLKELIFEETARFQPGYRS
SMILES,AC50,outcome
CCCCCCCCCCCCOS(=O)(=O)O,37.3 µM (active),–
O=C(N[C@H]1CN2CCC1CC2)c1ccc2c(c1)OCCO2,–,inactive
O=C(O)CC(O)(CC(=O)O)C(=O)O,–,inactive

# Molecular target: Mitogen-activated protein kinase 3 (Homo sapiens) (UniProt P27361)
# Experiment: NVS_ENZ_hMAPK3: NovaScreen (NVS) Enzymatic Assay for human Mitogen-Activated Protein Kinase 3 (MAPK 3) (AID 2283177)
# Method: NVS_ENZ_hMAPK3 is a biochemical, single-readout assay that uses extracted gene-proteins in a cell-free assay. Measurements were taken 1 hour after chemical dosing in a 384-well plate.NVS_ENZ_hMAPK3 is one of one assay component(s) measured or calculated from the NVS_ENZ_hMAPK3 assay. It is designed to make measurements of enzyme activity, a form of enzyme reporter, as detected with fluorescence intensity signals by Fluorescence and electrophoretic mobility shift technology.Data from the assay component NVS_ENZ_hMAPK3 was analyzed into 1 assay endpoint. This assay endpoint, NVS_ENZ_hMAPK3, was analyzed in the positive analysis fitting direction relative to DMSO as the negative control and baseline of activity. Using a type of enzyme reporter, loss-of-signal activity can be used to understand changes in the enzymatic activity as they relate to the gene MAPK3. Furthermore, this assay endpoint can be referred to as a primary readout, because this assay has produced multiple assay endpoints where this one serves a enzymatic activity function. To generalize the intended target to other relatable targets, this assay endpoint is annotated to the kinase intended target family, where the subfamily is serine/threonine kinase.
# Binding assays used specific radioligands (tritiated, iodinated) with non-radioactive competitive displacement ligands in agonist or antagonist protocols (as indicated) and various reference compounds and inhibitors to titrate specific binding to receptors and transporters. Most enzyme assays (CYPs, kinases, phosphatases, proteases, HDACs) used recombinant protein and specific substrates (fluorescence mostly, some colorimetric and radioactive) and inhibitors, followed by a biochemical separation of substrate and product. All assays for the biochemical HTS were initially run in duplicate at a single concentration (10 uM for CYP450 assays and 25 uM for all others). Assay-chemical combinations meeting a pre-defined threshold (e.g., 30% inhibition and other criteria defined below) were then run in singleton concentration-response format with maximum concentration of 20 uM for CYPs and 50 uM for all others. Each assay was run with positive and negative controls, and concurrent controls on every plate. The follow-up (secondary) screen tested active chemical-pairs in concentration series, as well as a few additional assays not tested in the primary screen, some selected negative inactives, and several cases re-run in the concentration series for confirmatory purposes.
# Sequence of Mitogen-activated protein kinase 3 (Homo sapiens) (P27361 whole entry, looked up): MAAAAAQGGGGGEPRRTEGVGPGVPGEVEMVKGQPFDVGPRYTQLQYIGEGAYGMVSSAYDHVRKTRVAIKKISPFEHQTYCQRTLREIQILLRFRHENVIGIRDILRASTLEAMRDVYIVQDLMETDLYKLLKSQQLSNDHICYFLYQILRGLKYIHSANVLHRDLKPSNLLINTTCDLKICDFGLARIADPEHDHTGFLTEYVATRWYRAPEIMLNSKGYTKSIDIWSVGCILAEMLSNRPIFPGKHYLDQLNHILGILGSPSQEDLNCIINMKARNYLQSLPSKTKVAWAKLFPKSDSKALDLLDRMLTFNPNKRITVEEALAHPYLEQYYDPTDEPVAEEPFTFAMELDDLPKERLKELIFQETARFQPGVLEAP
SMILES,outcome,AC50
O=C(N[C@H]1CN2CCC1CC2)c1ccc2c(c1)OCCO2,inactive,–
CC(C)O.CC(C)O.OCCN(CCO)CCO.OCCN(CCO)CCO.[Ti],–,0.00287 µM (active)
N#Cc1cccnc1,inactive,–
COc1nn(C(=O)NS(=O)(=O)c2ccccc2OC(F)(F)F)c(=O)n1C,inactive,–
O=C1c2ccccc2C(=O)C1C(=O)C(c1ccccc1)c1ccc(Cl)cc1 (stereo not drawn),inactive,–
